The list is not random: actives were taken first. Their share in the collection is about 8.7%.
HP1b binding inh – inhibitors of HP1-beta chromodomain binding to methylated histone tails | P83916 | AlphaScreen HP1-beta / biotin-H3K9me3 peptide binding | Potency, µM (highest dose often 114 µM), most hits filed as inhibitors | 0.56% of 390,000 active; note: nearly all actives have a fitted effect of over 70% in size
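HP1-beta protein (50 nM final) preincubated 30 min at room temperature with biotinylated H3(1-18)K9me3 peptide (50 nM) in PBS pH 7.4, 0.01% Tween-20, then compound added for 30 min. AlphaScreen streptavidin donor/nickel chelate acceptor beads (10 ug/mL final), 30 min dark, luminescence read.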
BAZ2B block – blocks human BAZ2B; Q9UIF8; AlphaScreen BAZ2B-H3K14Ac peptide displacement; Potency, µM (titrated, usually from 114 µM), most hits filed as inhibitors; 4.4% of 360,000 active; note: nearly all actives have a fitted effect of over 60% in size
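Protein-peptide AlphaScreen: BAZ2B 50 nM, b-H3K14Ac 50 nM, 1x PBS pH 7.4 + 0.01% Tween-20. Preincubation 30 min RT; cpd 30 min RT (top 110 uM); beads 20 min RT, light-protected.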
G9a inh – blocks human histone lysine methyltransferase G9a | 8.8% of 350,000 active | Potency, µM (top dose mostly 102 µM), hits mostly inhibitors | G9a H3K9 monomethylation, AlphaScreen, 2 h; note: nearly all actives have a fitted effect of over 75% in size
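G9a (20 nM) was preincubated 15 min with compound, then reacted 2 h at room temperature with 500 nM biotin-H3K9 peptide and 20 µM SAM. Monomethyl-H3K9 detected by AlphaScreen using anti-H3K9me1 antibody.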
ALOX12 inh – blocks human arachidonate 12S-lipoxygenase; P18054; purified 12hLO, xylenol orange hydroperoxide absorbance; Potency, µM (top dose mostly 108 µM), most hits filed as inhibitors; 1.1% of 580,000 active; AID 1671190
Target sequence (P18054 whole entry, looked up): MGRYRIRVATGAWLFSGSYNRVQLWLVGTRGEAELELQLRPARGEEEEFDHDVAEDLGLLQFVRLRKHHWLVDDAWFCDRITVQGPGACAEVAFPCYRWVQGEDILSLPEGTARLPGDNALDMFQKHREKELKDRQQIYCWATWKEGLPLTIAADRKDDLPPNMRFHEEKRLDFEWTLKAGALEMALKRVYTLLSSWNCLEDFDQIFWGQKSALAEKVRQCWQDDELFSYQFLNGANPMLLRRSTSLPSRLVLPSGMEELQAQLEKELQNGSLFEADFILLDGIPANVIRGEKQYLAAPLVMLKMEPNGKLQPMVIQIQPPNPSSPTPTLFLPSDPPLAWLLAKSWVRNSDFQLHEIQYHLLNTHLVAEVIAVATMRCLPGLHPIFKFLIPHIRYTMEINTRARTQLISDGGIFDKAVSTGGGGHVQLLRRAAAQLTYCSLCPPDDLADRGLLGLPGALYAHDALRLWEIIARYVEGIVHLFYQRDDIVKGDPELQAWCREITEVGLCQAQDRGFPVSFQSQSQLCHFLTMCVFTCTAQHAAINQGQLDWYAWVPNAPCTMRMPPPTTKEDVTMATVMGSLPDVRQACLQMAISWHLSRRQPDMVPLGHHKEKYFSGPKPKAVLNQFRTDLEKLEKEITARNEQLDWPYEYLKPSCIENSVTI
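Purified human 12hLO (150 nM final) in 25 mM Hepes, 0.01% Triton X-100, pH 7.0 was preincubated 15 min at room temperature with compound. Then 40 uM arachidonic acid was added, 30 min. Hydroperoxide was read by Fe-XO absorbance ratio 573/405 nm.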
Sfp inh – inhibitors of Bacillus subtilis Sfp phosphopantetheinyl transferase | Q9F4F7 | Biochemical Sfp PPTase activity, qHTS | Potency, µM, usual class: inhibitors | 3.5% of 310,000 active;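 note: the enzyme is Sfp with the accession as filed and its product quenches rhodamine fluorescence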
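After 15 min at room temperature with compound, 15 nM Sfp received 5 uM rhodamine-CoA plus 12.5 uM BHQ-2-ybbR (50 mM Hepes pH 7.6, 10 mM MgCl2). Rate came from the fluorescence difference over 30 min, ex 525/em 598 nm.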
JMJD2A Tudor – JMJD2A Tudor domain (human) inhibition | O75164 | AlphaScreen JMJD2A-Tudor / H3K4me3 peptide binding | Potency, µM (top dose mostly 114 µM), usual class: inhibitors | 4.4% of 390,000 active; note: nearly all actives have a fitted effect of over 50% in size
Numbers stand for hits; - = inactive; ? = inconclusive; . = not tested or not shown; [ ] = dose if it differs, or a comment. Calls come from the whole dose curve; as a rule, active = well fitted curve in the direction sought with a large enough effect; inconclusive = small, poorly fitted or top-dose-only effect, or another doubt; inactive = no such curve, though single readings can be large; an effect the other way counts as inactive or inconclusive.

SMILES	HP1b binding inh	BAZ2B block	G9a inh	ALOX12 inh	Sfp inh	JMJD2A Tudor
CCOC(=O)C1(CCOC)CCN(Cc2ccncc2)CC1	-	-	50.1µM	-	-	-
COC(=O)C1=C(C)OC(N)=C(C#N)C1c1ccco1 (centres undefined)	-	-	-	-	-	-
NS(=O)(=O)c1ccc(NS(=O)(=O)c2ccc(C3CNC(=O)C3)cc2)cc1 (centres undefined)	-	-	-	-	-	50µM
FC(F)(F)c1ccc(N2C3CCC2CN(Cc2ccc(-c4cncnc4)cc2)C3)cc1	.	.	.	-	.	.
CC(NC(=O)c1cccc2cccnc12)C1CC1 (centres undefined)	.	.	.	-	.	.
Cc1ccccc1OCCNC(=O)c1cc(=O)c2ccccc2o1	.	.	.	-	.	.
COc1ccc(NC(=O)NC[C@H]2Cn3cc(-c4ccc(C)cc4)nc3CO2)cc1	.	.	.	-	.	.
Cc1ccccc1C(=O)NCCC(=O)NCc1coc(-c2cccs2)n1	.	.	.	-	.	.
COC(=O)/C(=N/Nc1ccccc1)N1CCCc2ccccc21	-	-	45µM	?	-	?
C/C(CC12CC3CC(CC(C3)C1)C2)=N\O	.	.	.	-	.	.
COc1cc(OC)c(NC(=O)Cn2c(N(C)Cc3ccccc3)nc(C)cc2=O)cc1Cl	.	.	.	-	.	.
CCOc1ccccc1NC(=O)c1c(NCc2sccc2C)sc2c1CCC(C)C2 (centres undefined)	-	-	-	?	.	-
Cc1ccc(-n2c(C3CCN(C(=O)c4ccc5cc[nH]c5c4)CC3)n[nH]c2=O)cc1	.	.	.	-	.	.
COc1ccc(-n2c(Cc3cccn3C)nnc2SCC(=O)Nc2nc(C)cs2)cc1	-	-	-	-	-	-
OCC1(CCCc2ccccc2)CCN(Cc2cccc(-n3cccn3)c2)CC1	.	.	.	-	.	.
CC1Cc2nc(SCC(=O)Nc3nccs3)n(C)c(=O)c2S1 (centres undefined)	-	-	?	-	50.1µM	-
Cc1ccccc1NC(=O)CSc1n[nH]c(-c2ccco2)n1	-	-	-	-	-	-
CCN(CC)c1ccc(NC(=O)c2cc3c(OC)cccc3[nH]2)cc1	45µM	20µM	8.9µM	-	-	16µM
Cc1nc2scc(C)n2c(=O)c1S(=O)(=O)Nc1ccc(F)cc1	-	-	-	-	-	-
CCOC(=O)CN1C(=O)S/C(=C/c2ccc(OCc3ccc(C(=O)O)cc3)cc2)C1=O	-	50µM	-[2.33 µM]	-	-	?
N=C(N)c1cccc(OCc2cccnc2)c1	.	.	.	7.94µM	.	.
CC1CN(C2=NC(=O)/C(=C3/C(=O)N(Cc4ccc(F)cc4)c4ccccc43)S2)CC(C)O1 (centres undefined)	?	?	.	?	40µM	-
COc1ccccc1-n1cc(-c2ccnc(N3CCCN(C(C)=O)CC3)n2)cn1	.	.	.	-	.	.
COc1cccc(CN2CCC(C(=O)N3CCN(c4ccccc4F)CC3)CC2)c1	?	-	10µM	-	-	8.91µM
CC(=O)N1C(C(=O)O)Cc2c([nH]c3ccccc23)C1(C)C (centres undefined)	-	-	-	-	-	-
SMILES	HP1b binding inh	BAZ2B block	G9a inh	ALOX12 inh	Sfp inh	JMJD2A Tudor
NC(=O)c1ccc(CNC(=O)c2ccccc2Nc2ccccc2)cc1	.	.	.	-	.	.
N#Cc1ccc(-c2csc(NNC(=O)c3ccccc3)n2)cc1	-	-	.	-	-	-
CCn1cc(S(=O)(=O)NCCc2noc(-c3ccncc3)n2)cn1	.	.	.	-	.	.
O=C(/C=C/c1ccco1)Oc1cccc2cccnc12	-	44.7µM	.	-	-	?
Cc1ccc(NC(=O)c2nc(S(=O)(=O)Cc3ccccc3C)ncc2Cl)cc1C	-	-	44.7µM	-	-	12.6µM
CC(=O)c1ccc(/C=C/c2nc3ccccc3n2C)o1	-	-	-[12.7 µM]	-	50µM	-
Cc1ncc(CO)c2c1Oc1nc(-c3ccccc3)nc(SCC(=O)N3CCCCC3)c1C2	-	-	40µM	?	-	?
CCOc1ccc(-n2c(-c3ccc(OC)cc3)c[n+]3c2CCCCC3)cc1	-	-	-	-	-	-
CC(C)CC(=O)N1CCN(Cc2ccccc2[N+](=O)[O-])CC1	32µM	25µM	14µM	-	56µM	1.3µM
O=c1nc2c(O)cccn2c2c1c(=O)[nH]c1ccccc12	-	?	45µM	?	-	22µM
COc1ccc(C2/C(=C(\O)c3ccc(OC)c(Cl)c3)C(=O)C(=O)N2CCN(C)C)cc1 (centres undefined)	-	-	79.4µM	?	-	-
Nc1c(S(=O)(=O)c2ccccc2)c2nc3ccccc3nc2n1CCN1CCOCC1	-	-	-	-	-	-
Cc1cc2cc(CCNC(=O)c3ccc(C)c([N+](=O)[O-])c3)c(=O)[nH]c2cc1C	-	-	-[12.7 µM]	-	-	-
FC(F)(F)c1cccc(N2CCN(Cc3cccnc3)CC2)c1	?	-	14µM	-	-	1.3µM
O=c1ccc2c(-c3ccccc3)c3ccc(O)cc3oc-2c1	?	-	-	?	31.6µM	-
O=C1NC(=S)N(C(=O)c2ccc(F)cc2)/C1=C/c1ccccc1	-	45µM	10µM	?	?	40µM
COc1ccc2cc(C(=O)N3CCN(c4cccc(C)c4C)CC3)c(C)nc2c1	.	.	.	-	.	.
CCN(CC)CC1CCN(C(=O)c2ccc(C#N)cc2)CC1	.	.	.	-	.	.
CC(=O)c1cccc(NC(=O)N2C[C@H](c3nc(-c4ccncc4)no3)[C@@H](C)C2)c1	.	.	.	-	.	.
CC(=O)Nc1ccc(Nc2nc(-c3ccc(NC(C)=O)cc3)cs2)cc1	.	.	.	-	.	.
Cc1cc2oc3c(c(=O)c2cc1C)C(c1ccc(C(C)C)cc1)N(CCCN1CCOCC1)C3=O (centres undefined)	-	-	50.1µM	-	-	?
O=C(NCCCn1ccnc1)/C(=C/c1ccc(Cl)cc1)NC(=O)c1ccccc1	-	50µM	-	-	-	-
CCN(CC)S(=O)(=O)c1ccc(N2CCOCC2)c(NS(=O)(=O)c2cc(C(C)(C)C)ccc2C)c1	?	-	10µM	-	-	?
Cc1cc(=O)[nH]c(N/N=C/c2ccc(O)c(O)c2)n1	-	-	-	?	?	2.8µM
O=C(O)c1ccc(NC2=C/C(=N/S(=O)(=O)c3ccccc3)c3ccccc3C2=O)cc1	?	20µM	12.6µM	?	-	50.1µM
SMILES	HP1b binding inh	BAZ2B block	G9a inh	ALOX12 inh	Sfp inh	JMJD2A Tudor
Cc1ccc(S(=O)(=O)NC2=C(N3CCN(Cc4ccccc4)CC3)C(=O)c3ccccc3C2=O)cc1	8.9µM	7.9µM	7.1µM	?	-	7.1µM
CCOC(=O)c1ccc(S(=O)(=O)Nc2cc(C(C)(C)C)no2)cc1	-	-	?	-	79µM	-
Cc1cc(Cc2cc(C)c(N)cc2C)c(C)cc1N	-	35µM	.	-	-	-
Cc1ccnc(NC(c2ccccn2)c2c(C)[nH]c3ccccc23)c1 (centres undefined)	?	-	?	-	?	56µM
Cc1oc(-c2nc(C#N)c(N3CCCCC3)o2)cc1S(=O)(=O)N(C)C	.	.	.	-	.	.
COc1ccc(C(=O)N2CCCC2c2noc(COc3ccc(F)cc3)n2)cn1 (centres undefined)	.	.	.	-	.	.
COc1ccccc1OCC(=O)Nc1ccc2c(c1)n(C)c(=O)n2C	-	56µM	?	-	-	-
CCC(O)c1cc2n(n1)CCN(C(=O)CN1CCOc3ccccc3C1)C2 (centres undefined)	.	.	.	-	.	.
C=CCn1c(C(=O)NCCCOCC)cc2cc(S(=O)(=O)N(C)C)ccc21	.	.	.	-	.	.
COc1ccc(Br)cc1/C=N/N1C(=O)CSC1=S	?	?	79.4µM	?	-	?
COc1cccc(OCC(O)CN2CCN(c3ccccn3)CC2)c1 (centres undefined)	-	-	44.7µM	-	-	-
O=C(NC[C@H]1OC[C@@H](NCc2ncc[nH]2)[C@@H]1O)C1CCCC1	.	.	.	-	.	.

High-throughput results deposited in PubChem by National Center for Advancing Translational Sciences (NCATS).
